Assay results from PubChem BioAssay AID743287 (Broad Institute, 2014).
Where “and” joins values, the source holds several entries; their conditions need not be identical. Equal entries are not always repeated. Among all 370,000 compounds or so, about 2,300 (0.62%) were called active.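 How the source made its calls: active means lowest replicate activation of at least 40%, so every replicate reaches that level; inactive means the rest.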 What follows is part of a selection rich in actives, with near analogues and random picks from the rest.

Assay: GLuc luminescence reporter in INS-1E cells, primary screen for activators of glucose-dependent secretion of insulin (AID 743287);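 further: 0% = median of neutral control wells and 100% = median of IBMX positive control wells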
Conditions: INS-1E GLuc reporter insulin secretion, 2-3 h, at 16.6 µM, hits give high values

activation, active:
COc1ccc(CCNC(=O)CCc2ccccc2O)cc1OC 55.3%, COC(=O)CSc1nc2ccccc2c(=O)n1Cc1ccccc1 50%, CC(C)CC#Cc1ccc([C@H]2[C@H]3CN(C(=O)c4cnccn4)CC(=O)N3[C@H]2CO)cc1 54.1%, COC(=O)C1=C(C)N(Cc2cccc(C(F)(F)F)c2)C(=NCc2ccccc2)NC1c1ccccc1C(F)(F)F (stereo not drawn) 198%, Cc1cccc(-c2ccc(C3[C@@H]4CN(C(=O)Nc5ccc(C(F)(F)F)cc5)C[C@H]3N4)cc2)c1 (stereo partly drawn) 763%, COc1cccc(-c2ccc(C#N)c(SCC(=O)NCCc3ccc(Cl)cc3)n2)c1 108%, CCOC(=O)c1sc2nc(C)[nH]c(=O)c2c1C 49.9%, CCOC(=O)c1cc(-c2ccc(Cl)s2)nc2c1c(C)nn2C 60%, CCOc1ncccc1C(=O)Nc1ccc(S(=O)(=O)Nc2nc(C)cc(C)n2)cc1 65.9%, CNc1nc(-c2ccccc2)cc(-c2ccccc2)n1 50.3%, COCCNC(=S)N(Cc1cccnc1)Cc1ccc(OC)c(OC)c1 53.5%, CCCc1nc(-c2cc3cc(C)ccc3[nH]c2=O)no1 43.8%, COc1ccc(CCNC(=O)NS(=O)(=O)c2ccc(C)cc2)cc1OC 58.1%, CC(C)C(C(=O)NCc1ccco1)N(CC1CCCO1)C(=O)CNS(=O)(=O)c1ccc(F)cc1 (stereo not drawn) 47.3%, CCOC(=O)Cn1c(=O)n(Cc2ccc(OC)cc2)c(=O)c2cccnc21 46.4%, COC(=O)C1=C(C)NC(=S)NC1c1ccc(OC)cc1 (stereo not drawn) 140%, CCn1c(SCC(=O)Nc2cccc(F)c2)nnc1-c1cc2cc(Br)ccc2o1 85.4%

activation, inactive:
CN1CCCc2nc(-c3ccccc3)ccc21 15.2%, CCn1c(CNC(=O)c2ccco2)nnc1SCC(=O)Nc1cccc(F)c1 -2.18%, COCCCNC(=O)CCc1nc2cccnc2n1Cc1ccc(OC)cc1 10.4%, O=C(NCC[C@@H]1CC[C@H](NC(=O)C2CCCCC2)[C@@H](CO)O1)Nc1ccc(Cl)cc1 -11.1%, O=C(COC(=O)Cn1cnc2ccccc21)Nc1cccc2c1C(=O)c1ccccc1C2=O 4.13%, COc1ccc(CCNC(=O)CCn2c(=O)oc3ccccc32)cc1OC 49.9%, CCOc1ccc(NC(=O)CSc2nc3ccccc3c(=O)n2Cc2cccs2)cc1 60.2%, CCC(=O)N(C)C[C@@H]1Oc2cc(C#CCOC)ccc2S(=O)(=O)N([C@H](C)CO)C[C@H]1C 8.1%, CO[C@@H]1CN(C)C(=O)c2cc(NS(=O)(=O)CC(F)(F)F)ccc2OC[C@H](C)N(Cc2ccccn2)C[C@@H]1C 11.8%, O=C(C1CCCC1)N1CC2(C1)[C@H](c1ccccc1)[C@H](CO)N2CCC(F)(F)F -20.6%, CC(C)CC#Cc1ccc([C@@H]2[C@@H](CO)N3C(=O)CN(C(=O)c4cnccn4)C[C@@H]23)cc1 25.5%, Cc1ccc(S(=O)(=O)CCC(=O)OCc2ccccc2)cc1 -1.88%, COc1ccc2c3c([nH]c2c1)[C@H](CO)N(S(=O)(=O)c1cn(C)cn1)CC31CCN(CC2CC2)CC1 15.9%, C[C@@H]1CN([C@@H](C)CO)S(=O)(=O)c2ccc(Br)cc2O[C@@H]1CN(C)C(=O)CN(C)C 21.4%, CC[C@@H]1CC2=C(C(=O)OC(C)(C)O2)[C@@H](CC)O1 -0.455%, Cc1cc(NC(C)C)n2c(nc3ccccc32)c1C#N 4.84%, O=C(Nc1ccc(C(F)(F)F)cc1)N1[C@@H]2CNC[C@H]1C2c1ccc(-c2ccncc2)cc1 (stereo partly drawn) 3.37% and 12.2%, Cc1cccc(C)c1NC(=O)C1CCCN1C(=O)OC(C)(C)C (stereo not drawn) 2.21%, COc1cccc(S(=O)(=O)N2[C@@H]3CNC[C@H]2C3c2ccc(-c3cccc(C(=O)N(C)C)c3)cc2)c1 (stereo partly drawn) 11.3% and 0.645%, COC(=O)C[C@H]1C=C[C@H](NC(=O)Nc2ccc(C(F)(F)F)cc2)[C@@H](CO)O1 15.4%, COc1ccc2c3c([nH]c2c1)[C@@H](CO)N(C(=O)NC(C)C)CC31CN(C(=O)C2CCCC2)C1 3.69%, CC(C)NC(=O)Nc1ccc2c(c1)C(=O)N(C)[C@H]1CC[C@H](CC(=O)NCC3CCCCC3)O[C@@H]1CO2 5.93%, C[C@H](CO)N1C[C@H](C)[C@@H](CN(C)Cc2ccccc2)Oc2c(NC(=O)CCCCCC(=O)Nc3ccccc3N)cccc2C1=O -7.28%, COCC(=O)Nc1ccc2c(c1)OC[C@@H](C)N(Cc1ccccc1C(=O)O)C[C@@H](C)[C@H](OC)CN(C)C2=O 4.87%, COc1ccc(NC(=O)Nc2cccc3c2O[C@H](CN(C)Cc2ccncc2)[C@@H](C)CN([C@@H](C)CO)C3=O)cc1 3.69%, COCC(=O)N1CCC2(CC1)CN(C(=O)Nc1ccccc1F)[C@@H](CO)c1c2c2ccc(OC)cc2n1C -10.5%, COc1ccc(S(=O)(=O)N(C)C[C@H]2Oc3ccc(NS(=O)(=O)c4ccc(F)cc4)cc3C(=O)N([C@H](C)CO)C[C@H]2C)cc1 -11.6%, C[C@H]1CN([C@@H](C)CO)C(=O)c2c(c3ccccc3n2C)-c2ccccc2CO[C@@H]1CN(C)C(=O)Nc1ccnc(N2CCOCC2)c1 -10.3%, CCOC(=O)c1sc2nc(C)nc(SCC(N)=O)c2c1C 13.1%, COc1ccc(NC(=O)N(C)C[C@@H]2Oc3ccc(NC(=O)Nc4ccccc4)cc3CC(=O)N([C@H](C)CO)C[C@@H]2C)cc1 -8.36%, CNC[C@@H]1Oc2ccc(NC(C)=O)cc2CC(=O)N(C)C[C@@H]1C 3.12%, O=C(C[C@@H]1CC[C@H](NC(=O)C2CC2)[C@@H](CO)O1)NCc1ccncc1 -4.07%, CCOC(=O)C1(Cc2cccc(OC)c2)CCN(C(C)COC)CC1 (stereo not drawn) 5.01%, C[C@@H]1CN([C@H](C)CO)C(=O)c2cccc(NC(=O)CCCCCC(=O)Nc3ccccc3N)c2O[C@H]1CN(C)CC1CCCCC1 -3.22%, CN(C)CC(=O)N[C@@H]1CC[C@H](CCn2cc(C3CCCC3)nn2)O[C@H]1CO -11.3%, CO[C@@H]1CN(C)C(=O)c2ccc(NC(=O)Nc3ccccc3)cc2OC[C@@H](C)N(C(=O)Nc2c(C)noc2C)C[C@@H]1C -0.32%, COCC(=O)N(C)C[C@H]1Oc2cc(C#CC(C)C)ccc2S(=O)(=O)N([C@H](C)CO)C[C@@H]1C 1.27%, C[C@@H]1CN([C@@H](C)CO)C(=O)CCCn2cc(nn2)CO[C@@H]1CN(C)C(=O)C1CCCCC1 5.75%, CCOC(=O)c1cc(C(=O)Nc2ccc(S(=O)(=O)Nc3ccc(OC)cc3)cc2)nn1C 17%, CCn1c(SCC(=O)Nc2ccc3c(c2)OCCO3)nnc1C(C)C 13.3%, O=C(NC[C@@H]1[C@@H](c2ccccc2)[C@@H](CO)N1Cc1ccccn1)C1CCC1 1.69%, O=C(Nc1ccccc1F)N1CC(=O)N2[C@H](CO)[C@H](c3ccc(C#CC4CC4)cc3)[C@@H]2C1 -9.47%, C[C@H](NC(=O)[C@@H]1[C@@H](CO)[C@@H]2Cn3c(ccc(-c4cccc(F)c4)c3=O)[C@@H]2N1C)c1ccccc1 -1.52%, O=C(C[C@H]1CC[C@H](NC(=O)c2ccncc2)[C@H](CO)O1)Nc1ccccc1 22%, COCC(=O)Nc1ccc2c(c1)OC[C@H](C)NC[C@@H](C)[C@H](OC)CN(C)C2=O -5.25%, CNC[C@H]1Oc2cc(C#CCOC)ccc2S(=O)(=O)N([C@@H](C)CO)C[C@H]1C 4.43%, CN1c2ccc(-c3ccc(F)cc3)cc2[C@@H]2[C@@H](CCN2C(=O)c2cccnc2)[C@H]1CO 18.2%, COc1ccc(/C=C/C2=CC(C)(C)NC(=S)N2)c(OC)c1 -2.56%, COC(=O)N1Cc2ccnnc2CC1c1ccccc1Br (stereo not drawn) 5.66%, COc1ccc(-c2cnc3c(c2)C(=O)N([C@@H](C)CO)C[C@@H](C)[C@H](CN(C)C(=O)C2CCCCC2)O3)cc1 -13.6%, Cc1ccc(CSc2nc3[nH]ncc3c(=O)[nH]2)cc1 23.2%, COc1cccc(C(=O)OCc2cc(=O)oc3c(C)c(C)ccc23)c1OC 8.16%, CC(=O)c1cccc(-c2cnc3c(NC=O)cc(-c4ccc(N5CCN(C)CC5)cc4)cn23)c1 9.93%, COc1ccc(C#Cc2cnc3c(c2)C(=O)N([C@H](C)CO)C[C@@H](C)[C@H](CN(C)C(=O)Nc2cccc(OC)c2)O3)cc1 6.97%, C[C@@H]1CN([C@@H](C)CO)C(=O)c2cccc(NC(=O)C3CC3)c2O[C@@H]1CN(C)C 21.1%, CC(C)C#Cc1ccc2c(c1)O[C@@H](CN(C)C(=O)C1CCC1)[C@@H](C)CN([C@@H](C)CO)S2(=O)=O -2.35%, CN(C)CCCNC(=O)C[C@H]1CC[C@H]2[C@@H](COC[C@H](O)CN2CC2CCCCC2)O1 1.49%, Cc1ccc(S(=O)(=O)N(C)C[C@@H]2Oc3ccc(NC(=O)Nc4ccc(F)cc4)cc3C(=O)N([C@H](C)CO)C[C@@H]2C)cc1 -24.3%, COCCNc1nc(N)c([N+](=O)[O-])c(NCCO)n1 17.8%, CCC(=O)N1CCC2(CC1)CN(Cc1cc(F)ccc1F)[C@@H](CO)c1c2c2ccc(OC)cc2n1C -0.065%, CCCNC(=O)N1CCC2(CC1)CN(C(=O)c1cccnc1)[C@@H](CO)c1[nH]c3cc(OC)ccc3c12 20.9%
